Hits are enriched below; roughly 8.1% of the tested compounds scored in any of these assays.
Sfp inh – Sfp phosphopantetheinyl transferase inhibition; Q9F4F7; actives 3.5% (n = 310,000); Potency, µM, most hits filed as inhibitors; Biochemical Sfp PPTase activity, qHTS; AID 1490;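 also: the enzyme is Sfp with the accession as filed and its product quenches rhodamine fluorescence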
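Sfp 15 nM + cpd, 15 min RT; start w/ rhodamine-CoA 5 uM, BHQ-2-YbbR 12.5 uM (final); 50 mM Hepes pH 7.6, 10 mM MgCl2, 0.01% NP-40, 0.01% BSA; read 525/598 nm at 0 and 30 min.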
Epigenetic reg – epigenetic control regulation, reporter derepression | murine LDR cells, GFP reporter derepression, 30 h | Potency, µM (top dose mostly 53.9 µM), usual class: activators | actives 0.2% (n = 280,000); also: nearly all actives have a fitted effect of over 60% in size
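Derepression of a silenced CMV-GFP reporter in murine LDR cells is scored by enumerating GFP-positive cells with a laser-scanning microplate cytometer after 30 hours of treatment at 37 C.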
PINK1 expr mod – changes PINK1 expression | PINK1 immunofluorescence, high-content cytometry, 24 h | Potency, µM (top dose mostly 76.6 µM), actives largely listed as activators | actives 0.2% (n = 410,000) | AID 624263; active = well fitted activation curve with a large enough effect; inconclusive = small, poorly fitted or top-dose-only effect; cell line not stated here; also: nearly all actives have a fitted effect of over 65% in size
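Compound titrations (5 concentrations, 24 h) on a stable cell line; DMSO and CCCP controls. Endpoint: fixed-cell PINK1 immunofluorescence with mitochondrial, cell and nuclear markers, scanned by microplate cytometer.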
VP16 counter – inhibits Gal4-VP16 luciferase reporter, ROR gamma counter-screen | Potency, µM (doses to about 53.6 µM), most hits filed as inhibitors | Drosophila S2 Gal4-VP16 UAS-luciferase, luminescence, 20 h | AID 2546 | actives 3.5% (n = 310,000);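 also: Gal4-VP16 expression switched on by copper sulfate through the metallothionein promoter; nearly all actives have a fitted effect of over 50% in size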
ClpP mod – qHTS Assay for Activators of ClpP | ATP-dependent Clp protease proteolytic subunit (Bacillus subtilis (strain 168)), P80244 | purified B. subtilis ClpP, FRET peptide cleavage, 20 min | Potency, µM (series often up to 57.5 µM) | actives 1.9% (n = 340,000) | AID 651965, 2013; active = well fitted falling curve with a large enough effect; inconclusive = small, poorly fitted or top-dose-only effect; inactive = no such curve, though single readings can be large or run the other way; also: the source files actives as falling curves though it sought activators and does not explain the sign; nearly all actives have a fitted effect of over 65% in size
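Buffer: 100 mM Tris/HCl pH8, 100 mM KCl, 0.05% low protease BSA, 2.5% glycerol, 0.01% Tween-20. ClpP 10 microg/mL final; 20 min RT; delta FRET normalized to ADEP and DMSO controls.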
RORg inh – blocks mouse ROR gamma transcriptional activity | Drosophila S2 Gal4-RORgamma UAS-luciferase reporter, 20 h | Potency, µM (doses to about 53.6 µM), usual class: inhibitors | actives 5.4% (n = 310,000) | AID 2551; also: nearly all actives have a fitted effect of over 60% in size
Target sequence (P51450 whole entry, looked up, the tested form may be a part): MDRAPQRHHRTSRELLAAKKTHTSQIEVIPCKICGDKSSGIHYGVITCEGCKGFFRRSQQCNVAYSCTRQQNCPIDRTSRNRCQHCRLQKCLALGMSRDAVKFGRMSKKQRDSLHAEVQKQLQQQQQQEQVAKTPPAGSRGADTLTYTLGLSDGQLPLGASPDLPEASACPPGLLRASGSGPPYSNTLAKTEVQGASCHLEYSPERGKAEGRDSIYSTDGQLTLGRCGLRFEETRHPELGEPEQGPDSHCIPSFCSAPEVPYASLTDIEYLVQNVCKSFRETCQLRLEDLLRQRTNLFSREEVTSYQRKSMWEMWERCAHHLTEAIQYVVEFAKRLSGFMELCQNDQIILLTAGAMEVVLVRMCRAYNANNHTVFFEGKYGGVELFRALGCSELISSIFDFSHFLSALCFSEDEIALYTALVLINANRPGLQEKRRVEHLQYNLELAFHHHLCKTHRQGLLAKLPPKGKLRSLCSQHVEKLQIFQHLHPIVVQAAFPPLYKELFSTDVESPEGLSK
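Using a luciferase readout, inhibitors were identified by reduced reporter activity in Drosophila cells coexpressing a copper-inducible Gal4–ROR gamma fusion and UAS-driven Photinus luciferase, incubated 20 hr after 700 uM copper sulfate.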
A number is an active result; 0 = inactive; ? = inconclusive; - = no result given; [ ] = dose if it differs, or a comment. Unless noted, calls follow the shape of the dose curve; as a rule, active = well fitted curve in the direction sought with a large enough effect; inconclusive = small, poorly fitted or top-dose-only effect, or another doubt; inactive = no such curve, though single readings can be large; an effect the other way counts as inactive or inconclusive.

SMILES	Sfp inh	Epigenetic reg	PINK1 expr mod	VP16 counter	ClpP mod	RORg inh
COc1ccc(C(C)NC(=S)NCc2ccc(F)cc2)cc1OC (centres undefined)	0	-	0	?	0	13µM
CC(N)(C(=O)O)c1ccc(C(=O)O)cc1 (centres undefined)	56µM	0	-	-	-	-
O=C(NC1CC1)[C@@H]1C[C@H](Sc2nc3ccccc3[nH]2)CN1CC1CCCCC1	-	-	0	-	-	-
Cc1ccc(S(=O)(=O)NCC(=O)N/N=C/c2ccc(Cl)cc2)cc1	0	0	0	0	0	0[10 µM]
O=C(O)CCC(=O)Nc1ccccc1C(=O)Nc1ccccc1	0	0	0	0	0	0
Cc1ccc(SCC(=O)Nc2cc(S(=O)(=O)N3CCCCC3)ccc2C)cc1	-	-	0	-	0	-
COc1c(N)c2ccccc2[nH]c1=O	13µM	0	0	-	32µM	0[0.365 µM]
COc1ccc2c(c1)sc1ncc(C(=O)NCc3ccccc3F)c(=O)n12	-	0	0	-	11µM	-
Cc1ccc(OCc2nc3ccccc3n2CC(C)C)cc1	-	0	0	-	0	-
Cc1cc(C)c(N(Cc2ccccc2)S(=O)(=O)c2ccc(OCCNC(=O)c3cc4ccccc4o3)cc2)c(C(=O)NO)c1	0	-	-	?	-	10µM
O=C(Cn1c(=S)[nH]c2ncccc2c1=O)NCCc1ccccc1	0	0	-	0	-	0
CCOc1ccc(C(c2c(O)nc(SC)[nH]c2=O)c2c(O)nc(SC)[nH]c2=O)cc1	-	-	0	-	0	-
Cc1nnc(N/N=C/c2ccc(O)c([N+](=O)[O-])c2)[nH]c1=O	?	0	0	0	0	0
O=C(NC(=S)NCCC1=CCCCC1)c1ccc(Br)o1	0	0	0	?	-	4.5µM
CC(C)(C)OC(=O)NCCCC[C@H](NC(=O)c1nc[nH]c1C(=O)NC(c1ccccc1)c1ccccc1)C(=O)OC(C)(C)C	0	0	0	?	0	10µM
CCCn1c(NC(=O)c2ccc(C)cc2)nc2ccccc21	0	0	0	0.631µM	0	2.24µM
CC1CCc2c(sc(NC(=O)c3nc4ncccn4n3)c2C#N)C1 (centres undefined)	22µM	0	0	0	0	0
Cc1ccc2cc(C(c3nnnn3C(C)(C)C)N3CCCCCC3)c(=O)[nH]c2c1 (centres undefined)	?	0	0	0	0	0
NNc1nc2ccccc2c(=O)n1Cc1ccccc1	20µM	-	0	-	-	-
COc1ccc(-c2csc3nc(-c4ccc(F)cc4)oc(=O)c23)cc1OC	-	0	0	-	0	-
CC(C)c1ccc(CNc2ccc(N3CCOCC3)cc2)cc1	45µM	0	0	0	0	0
O=c1oc(-c2ccccc2)nc2sc3c(c12)CCC3	0	0	0	0	0	0
CC(/C=N/NC(=O)CSc1nnc(SCc2ccccc2)s1)=C\c1ccco1	?	0	0	?	0	0
CCn1cc(/C=C/C(=O)Nc2ccn(Cc3c(F)c(F)cc(F)c3F)n2)cn1	28µM	0	0	0	0	0
Cc1ccc(OCc2ccc(C(=O)Nc3cc(C)on3)o2)c([N+](=O)[O-])c1	0	-	0	0	0	0
CC1(C)C2CCC1(C)C(NC(=O)/C=C/c1ccccc1)C2 (centres undefined)	0	0	0	18µM	-	?
Cc1cc(Oc2ccc(Cl)cc2Cl)nc(C#N)n1	-	-	0	-	0	-
Cc1ccc(CN(Cc2ccccc2)C(=S)Nc2ccccc2C)o1	0	0	0	?	-	7.1µM
CCOC(=O)C1CCCN(C(=O)Cc2ccc(C)cc2)C1 (centres undefined)	0	0	0	0	0	0
COc1ccc(NC(=O)Nc2sc(=S)n(C)c2C)cc1	20µM	0	0	0	-	?

Screening results from PubChem.
